Measurements as given in PubChem BioAssay (NCATS).
Results filed as inconclusive are left out. Activity calls are given as the source filed them. Calls come from the whole dose curve; as a rule, active = well fitted curve in either direction with a large enough effect (not every such curve was filed as active); inconclusive = small, poorly fitted or top-dose-only effect, or another doubt; inactive = flat fitted curve, though single readings scatter.

The compounds below were run against Mitogen-activated protein kinase 10 (Mus musculus) (UniProt Q61831) (assay: JNK3 AlphaScreen Assay (AID 530;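 note: kinase came from lysate of stimulated human HepG2 cells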)). Conditions: JNK3 lysate, c-Jun phosphorylation; series mostly up to 57.1 µM.
Description: NIH Chemical Genomics Center [NCGC]
NIH Molecular Libraries Screening Centers Network [MLSCN]
The c-jun N-terminal kinase (JNK) family are serine/threonine protein kinases that phosphorylate c-jun, a component of the transcription factor […] (AP-1). JNK kinases are members of the mitogen-activated protein kinase family including the extracellular regulated kinases and p38 kinases. Three JNK genes (JNK 1, 2, and 3) have been identified in humans so far. JNK1 and JNK2 have a broad distribution and JNK3 is primarily found in neuronal tissues and cardiac myocytes.
JNK3 has been under consideration as a target for the treatment of neurodegenerative disorders. […] JNK pathway is also involved in pathological process in a mouse model of Parkinson's disease (Xia et al., 2001).
Given these potential tissue distributions and links to neuroprotection, JNK3 inhibitors should provide useful investigational tools to study the role of this kinase in several diseases including, arthritis, stroke, myocardial infarction, ischemic injury and Parkinson's disease.
A homogeneous AlphaScreen is developed to measure the activity of JNK3. AlphaScreen is a two bead-based proximity-dependent chemical energy transfer luminescent assay platform. The phosphorylation of a biotinylated c-jun substrate by JNK3 can be detected with an antibody raised against phosphorylated c-jun. This process brings streptavidin donor beads and Protein-A acceptor beads to within a proximity range of <200 nm, and subsequently lead a chemical luminescent reaction upon exciting donor beads with 680 nm laser excitation light. Inhibition of JNK3 activity by small molecules and subsequent decrease in the antibody binding to biotinylated c-jun could attenuate or abolish this chemical luminescent reaction.
Yang DD, Kuan CY, Whitmarsh AJ, Rincon M, Zheng TS, Davis RJ, Rakic P and Flavell RA (1997) Absence of excitotoxicity-induced apoptosis in the hippocampus of mice lacking the Jnk3 gene. Nature 389:865-870. [PMID: 9349820]
Herdegen T, Claret FX, Kallunki T, Martin-Villalba A, Winter C, Hunter T, and Karin M (1998) Lasting N-terminal phosphorylation of c-Jun and activation of c-Jun N-terminal kinases after neuronal injury. J.Neurosci. 18:5124-5135. [PMID: 9651196]
Xia XG, Harding T, Weller M, Bieneman A, Uney JB and Schulz JB (2001) Gene transfer of the JNK interacting protein-1 protects dopaminergic neurons in the MPTP model of Parkinson's disease. Proc.Natl.Acad.Sci.U.S.A. 98:10433-10438.
NCGC Assay Protocol Summary:
GST-cJun (1-79) (Stratagene, La Jolla CA, #205145) was biotnylated by PerkinElmer (PerkinElmer-BioSignalInc. Montreal, Canada) and was detectable by the streptavidin Donor beads. Anti-(phospho)cJun (Ser73) antibody was from UpState (Charlottesvilles, VA, #06-659). JNK3-containing lysates were generated from HepG2 cells and pre-activated by interleukin1-beta and tumor necrosis factor alpha. All reagents were stored at -20 C before using. Phosphorylated biotinylated-GST-cJun was recognized by Anti-(phospho)cJun (Ser73) antibody and this process brings acceptor and donor beads together. Therefore JNK3 phosphorylation of cJun can be measured by Alpha reading by EnVision (PerkinElmer, Boston, MA).
The composition of kinase buffer was (in mM) 20 tris- HCl (pH 7.6) 10 MgCl2, 1 DTT, and 0.1 Na3VO4 and 0.01% Tween-20. Beads were diluted in detection buffer containing (in mM) 20 tris-HCl (pH 7.7), 20 NaCl and 80 EDTA and 0.3% BSA. The assay was performed at room temperature. All compounds were screened as titrations from 0.6 nM to 46 uM final concentration. The assay was performed in 1536-well format (white solid bottom and untreated) as follows:
Sequence,Parameter,Value,Description
1,Reagent,3 uL,Biotin-GST-cJun, Anti-(phospho)cJun and pre-activated JNK3-containing lysates
2,Compound,23 nL,Final concentration was 0.6nM to 46uM
3,Time,15 minutes,Room Temperature
4,Reagent,1 uL,ATP final concentration 10uM
6,Reagent,0.5 uL,2ng/well bead mixture
[…]

Row | SMILES | outcome
1 | O=C(O)c1ccccc1Cl | inactive
2 | Cc1ccc(N(C)C)cc1 | inactive
3 | COc1ccc(N=[N+]([O-])c2ccc(OC)cc2)cc1 | inactive
4 | Cc1ccc(Br)cc1 | inactive
5 | O=P(O)(OCc1ccccc1)OCc1ccccc1 | inactive
6 | CC(C)C(C)C | inactive
7 | Cc1ccc2c(c1[N+](=O)[O-])C(=O)c1ccccc1C2=O | inactive
8 | ClCCl | inactive
9 | CCCCCCCN | inactive
10 | COCCOC(=O)c1ccccc1C(=O)OCCOC | inactive
11 | O=Cc1ccc(Cl)cc1 | inactive
12 | CSCCC=O | inactive
13 | C=C(C)C(=O)OCC(C)C | inactive
14 | C=CCCC | inactive
15 | CC(=O)OCCC(C)C | inactive
16 | CC(C)Nc1ccccc1 | inactive
17 | CC(C)CCOC(=O)/C=C/c1ccccc1 | inactive
18 | CC(C)(C)OC=O | inactive
19 | ON=C1CCCCC1 | inactive
20 | S=C([S-])NCCNC(=S)[S-].[Zn+2] | inactive

Row | SMILES | outcome
21 | Cc1ccc(C#N)cc1 | inactive
22 | CC(=O)c1cccc([N+](=O)[O-])c1 | inactive
23 | CC(=O)c1ccccc1[N+](=O)[O-] | inactive
24 | Cc1cc(C)cc(N)c1 | inactive
25 | Cc1cccc(C(=O)O)c1[N+](=O)[O-] | inactive
26 | CC(=O)Nc1ccc(C)cc1 | inactive
27 | NCCCCCCN | inactive
28 | Cc1ccccc1C#N | inactive
29 | CC(C)N(C)C | inactive
30 | CC(=O)c1ccc([N+](=O)[O-])cc1 | inactive
31 | CCOC(=O)C(C)C(C)=O (stereo not given) | inactive
32 | Nc1cc(S(=O)(=O)O)ccc1O | inactive
33 | CCOC(=O)OCC | inactive
34 | C=Cc1ccccc1C=C | inactive
35 | Cc1ccccc1Br | inactive
36 | Cc1cccc(C)c1O | inactive
37 | Cc1ccc2ccccc2c1[N+](=O)[O-] | inactive
38 | COC(=O)CS | inactive
39 | O=[N+]([O-])c1ccc(CCO)cc1 | inactive
40 | CCCCCCO | inactive
